Assay results from PubChem BioAssay (EPA / NIEHS).
Inconclusive results are not listed. Activity calls are given as the source filed them. The calls were made as follows, unless noted: active = hit-call score of the fitted dose curve at least 0.9, where 1 is the maximum; inactive = score below 0.9.

Legend:
[1] = target: Bile acid receptor (Homo sapiens) (UniProt Q96RI1); assay: ATG_FXR_TRANS: Attagene TRANS-FACTORIAL HepG2 Assay for Farnesoid X Receptor (FXR) (AID 2282979; active = hit-call score of the fitted dose curve at least 0.9, where 1 is the maximum;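 also: hits raise reporter mRNA above DMSO so AC50 marks FXR activation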); conditions: HepG2 Attagene TRANS FXR-GAL4 reporter transcription
Summary of the method: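 After 24 h chemical treatment of transfected HepG2 cells, GAL4-UAS reporter transcripts driven by an exogenous FXR-GAL4 fusion were measured by RT-PCR and capillary electrophoresis. Increases over DMSO were fitted.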

[2] = ATG_M_06_TRANS: Attagene TRANS-FACTORIAL HepG2 Assay for M06 Transcription Factor (Internal Marker) (AID 2282983; active = hit-call score of the fitted dose curve at least 0.9, where 1 is the maximum); conditions: HepG2 Attagene TRANS M06 internal marker reporter
Summary of the method: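 Multi-reporter-transfected HepG2, 24 h treatment; reporter transcripts quantified via RT-PCR, primer-extension labelling and CE. DMSO-normalized gain-of-signal fit.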

[3] = ATG_M_32_TRANS: Attagene TRANS-FACTORIAL HepG2 Assay for M32 Transcription Factor (Internal Marker) (AID 2282984; active = hit-call score of the fitted dose curve at least 0.9, where 1 is the maximum;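 also: transcript level of a background control reporter unit measured by RT-PCR and capillary electrophoresis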); conditions: HepG2 Attagene TRANS M32 internal marker reporter
Summary of the method: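 Internal background reporter in transfected HepG2: after 24 h chemical exposure, RNA reverse-transcribed, reporter cDNA amplified, fluorescently labelled and HpaI-cut, then sized by capillary electrophoresis. Gain of signal fitted against DMSO control.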

[4] = target: Nuclear respiratory factor 1 (Homo sapiens) (UniProt Q16656); assay: ATG_NRF1_CIS: Attagene CIS-FACTORIAL HepG2 Assay for human Nuclear Respiratory Factor 1 (NRF1) Orphan Gene (AID 2282987); conditions: HepG2 NRF1 cis-element reporter, Attagene multiplex; actives raise or lower the signal
Summary of the method: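 Endogenous NRF1-driven reporter transcription in transfected HepG2 cells after 24 h treatment. Readout: RT-PCR products, 6-FAM labelled and resolved by capillary electrophoresis; changes fitted both directions relative to DMSO.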

[5] = target: Myc proto-oncogene protein (Homo sapiens) (UniProt P01106); assay: ATG_Myc_CIS: Attagene CIS-FACTORIAL HepG2 Assay for human Myelocytomatosis (Myc) Proto-Oncogene Transcription Factor (AID 2282990); conditions: HepG2, Attagene cis-reporter transcription factor activity; actives raise or lower the signal
Summary of the method: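 Cells of the HepG2 human liver line bear multiple cis-driven reporter transcription units. Reporter mRNA after 24 h exposure is reverse-transcribed, amplified, labelled and resolved by capillary electrophoresis, with gain- or loss-of-signal fitting relative to DMSO.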

[6] = ATG_NF_kB_CIS: Attagene CIS-FACTORIAL HepG2 Assay for human Nuclear Factor Kappa B (NF-kB) (AID 2282991); conditions: HepG2 Attagene cis-factorial NF-kB reporter mRNA; actives raise or lower the signal
Summary of the method: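 Readout is reporter transcript level, gain or loss versus DMSO, measured 24 h post-dose via RT-PCR, fluorescent labelling and capillary electrophoresis. Human HepG2 liver cells carried transiently transfected CIS reporter constructs reflecting endogenous factors.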

[7] = ATG_NRF2_ARE_CIS: Attagene CIS-FACTORIAL HepG2 Assay for human Nuclear Factor Erythroid 2 Related Factor 2 (NFR2) response to Antioxidant Response Elements (ARE) (AID 2282992); conditions: HepG2 Attagene ARE/NRF2 reporter, transcription factor activity; actives raise or lower the signal
Summary of the method: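 Endogenous transcription factor activity read out as reporter transcript levels (RT-PCR plus capillary electrophoresis, fluorescence) in transiently transfected HepG2 cells. Measured at 24 h after dosing; gain or loss of signal fitted versus DMSO.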

[8] = ATG_Oct_MLP_CIS: Attagene CIS-FACTORIAL HepG2 Assay for human Octamer-Binding Transcription Factor (Oct) (AID 2282993); conditions: HepG2 Attagene cis-factorial Oct reporter, mRNA; actives raise or lower the signal
Summary of the method: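 Readout is reporter transcript level from RT-PCR with fluorescent primer extension and capillary electrophoresis, fitted in both directions against DMSO. Transfected HepG2 reporter units report endogenous factor activity after 24 h dosing.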

[9] = target: Cellular tumor antigen p53 (Homo sapiens) (UniProt P04637); assay: ATG_p53_CIS: Attagene CIS-FACTORIAL HepG2 Assay for human p53 Transcription Factor (AID 2282994); conditions: HepG2 p53 cis-element reporter, Attagene mRNA; actives raise or lower the signal
Summary of the method: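 Endogenous p53 activity read in transiently transfected HepG2 from a cis-element-driven reporter transcript after 24 h exposure. RNA reverse-transcribed, PCR-amplified, fluorescently labelled and sized by capillary electrophoresis; gain or loss fitted against DMSO baseline.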

[10] = target: Oxysterols receptor LXR-beta (Homo sapiens) (UniProt P55055); assay: ATG_LXRb_TRANS: Attagene TRANS-FACTORIAL HepG2 Assay for human Liver X Receptor beta (LXRb) (AID 2282981; active = hit-call score of the fitted dose curve at least 0.9, where 1 is the maximum); conditions: HepG2 Attagene TRANS GAL4-LXRb reporter, mRNA
Summary of the method: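 After 24 h chemical treatment of transfected HepG2 cells carrying exogenous NR-Gal4 chimeras, reporter mRNA was quantified by fluorescent RT-PCR and capillary electrophoresis; activity taken as increase over DMSO controls.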

[11] = target: Transcriptional activator Myb (Homo sapiens) (UniProt P10242); assay: ATG_Myb_CIS: Attagene CIS-FACTORIAL HepG2 Assay for human Myeloblastosis (Myb) Proto-Oncogene Transcription Factor (AID 2282986); conditions: HepG2 Attagene CIS-FACTORIAL Myb reporter transcription; actives raise or lower the signal
Summary of the method: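 Reporter mRNA is quantified by RT-PCR and capillary electrophoresis 24 h after dosing HepG2 cells transfected with cis-regulated reporter units, which track endogenous transcription factor activity. Gain and loss of signal are fitted versus DMSO baseline.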

[12] = ATG_NFI_CIS: Attagene CIS-FACTORIAL HepG2 Assay for human Nuclear Factor I (NFI) (AID 2282989); conditions: HepG2 cis-regulatory reporter, NFI response element transcription; actives raise or lower the signal
Summary of the method: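 Reporter transcripts were measured by RT-PCR with fluorescent primer extension and capillary electrophoresis 24 h post-treatment. HepG2 cells carried transiently transfected cis-regulated reporter constructs reporting endogenous factor activity; gain or loss fitted against DMSO baseline.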

[13] = target: Hepatocyte nuclear factor 4-alpha (Homo sapiens) (UniProt P41235); assay: ATG_HNF4a_TRANS: Attagene TRANS-FACTORIAL HepG2 Assay for human Hepatocyte Nuclear Factor 4 alpha (HNF4a) (AID 2282982; active = hit-call score of the fitted dose curve at least 0.9, where 1 is the maximum); conditions: HepG2 HNF4a transactivation reporter, mRNA readout
Summary of the method: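 Activity of an exogenous HNF4a–Gal4 fusion scored as induced GAL4-UAS reporter transcripts after 24 h chemical exposure of transfected human HepG2 cells. Read-out via RT-PCR with 6-FAM labelling and capillary electrophoresis; rise over DMSO baseline.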

[14] = target: Nuclear receptor subfamily 4 group A member 2 (Homo sapiens) (UniProt P43354); assay: ATG_NURR1_TRANS: Attagene TRANS-FACTORIAL HepG2 Assay for human Nuclear Receptor Related Protein 1 (NURR1) (AID 2282985; active = hit-call score of the fitted dose curve at least 0.9, where 1 is the maximum); conditions: HepG2 Attagene TRANS reporter, mRNA readout
Summary of the method: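 Reporter transcript induction, measured by RT-PCR with fluorescent labelling, HpaI digestion and capillary electrophoresis, after 24 hr dosing of human HepG2 cells transiently expressing an exogenous NR-Gal4 fusion with GAL4-UAS-driven reporters; DMSO as baseline.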

[15] = BSK_3C_TissueFactor: BioMAP Diversity Plus: 3C Assay for Tissue Factor Biomarker Activity (AID 2282997); conditions: BioMAP 3C HUVEC, tissue factor biomarker readout; actives raise or lower the signal
Summary of the method: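 In this endothelial system, HUVEC are treated for 24 h and Tissue Factor is assessed by ELISA, normalised to DMSO.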

[16] = BSK_3C_uPAR: BioMAP Diversity Plus: 3C Assay for Urokinase-type plasminogen activator receptor (uPAR) Biomarker Activity (AID 2282998); conditions: BioMAP 3C HUVEC, uPAR biomarker ELISA; actives raise or lower the signal
Summary of the method: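 Cell-surface uPAR on HUVEC (3C system) read by ELISA at 24 h post-treatment, with DMSO as baseline and fitting in both directions. Parallel cultures stained with SRB to flag overt cytotoxicity.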

[17] = BSK_3C_VCAM1: BioMAP Diversity Plus: 3C Assay for Vascular cell adhesion molecule 1 (VCAM1) Biomarker Activity (AID 2282999); conditions: BioMAP 3C HUVEC, VCAM1 ELISA, cytokine-stimulated; actives raise or lower the signal
Summary of the method: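 Activity fitted in both directions relative to DMSO, with ELISA measurement of the surface marker on primary HUVEC (3C) at 24 h post-treatment; parallel SRB staining (0.1% SRB, TCA-fixed, 560 nm) flagged overt cytotoxicity.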

[18] = BSK_4H_Eotaxin3: BioMAP Diversity Plus: 4H Assay for Eotaxin 3 Biomarker Activity (AID 2283000); conditions: primary human endothelial cells (HUVEC); actives raise or lower the signal
Summary of the method: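 ELISA quantitation of CCL26 (Eotaxin-3) protein from chemically dosed human vascular endothelial cells at 24 h; increases and decreases both scored relative to DMSO-treated baseline.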

Measured: AC50

Hepatocyte nuclear factor 4-alpha (Homo sapiens), sequence (P41235 whole entry, looked up, the tested form may be a part): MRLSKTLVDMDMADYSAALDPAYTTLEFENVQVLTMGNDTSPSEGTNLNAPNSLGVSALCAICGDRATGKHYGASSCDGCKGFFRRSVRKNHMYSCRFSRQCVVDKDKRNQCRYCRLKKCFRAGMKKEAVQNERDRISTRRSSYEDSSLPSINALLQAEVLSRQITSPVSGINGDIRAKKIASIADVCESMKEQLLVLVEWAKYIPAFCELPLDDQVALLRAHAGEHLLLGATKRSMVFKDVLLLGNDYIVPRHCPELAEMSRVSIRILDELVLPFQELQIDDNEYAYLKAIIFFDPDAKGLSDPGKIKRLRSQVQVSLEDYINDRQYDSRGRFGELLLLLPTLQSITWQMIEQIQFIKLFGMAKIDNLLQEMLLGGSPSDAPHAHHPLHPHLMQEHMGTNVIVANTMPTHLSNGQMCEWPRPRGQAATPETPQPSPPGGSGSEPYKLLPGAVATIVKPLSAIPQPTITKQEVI
Nuclear respiratory factor 1 (Homo sapiens), sequence (Q16656 whole entry, looked up): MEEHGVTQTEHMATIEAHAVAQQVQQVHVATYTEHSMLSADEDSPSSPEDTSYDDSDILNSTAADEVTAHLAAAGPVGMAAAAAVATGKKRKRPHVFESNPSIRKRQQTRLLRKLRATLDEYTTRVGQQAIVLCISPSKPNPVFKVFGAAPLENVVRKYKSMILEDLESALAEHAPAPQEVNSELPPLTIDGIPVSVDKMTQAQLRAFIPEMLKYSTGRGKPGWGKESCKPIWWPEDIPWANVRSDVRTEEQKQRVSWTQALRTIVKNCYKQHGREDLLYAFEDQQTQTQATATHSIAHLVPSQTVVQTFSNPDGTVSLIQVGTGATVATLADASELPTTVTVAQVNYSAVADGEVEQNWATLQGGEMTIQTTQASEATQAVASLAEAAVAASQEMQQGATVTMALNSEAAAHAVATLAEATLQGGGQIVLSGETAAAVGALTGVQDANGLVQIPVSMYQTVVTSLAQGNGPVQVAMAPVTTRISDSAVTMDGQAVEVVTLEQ
Bile acid receptor (Homo sapiens), sequence (Q96RI1 whole entry, looked up, the tested form may be a part): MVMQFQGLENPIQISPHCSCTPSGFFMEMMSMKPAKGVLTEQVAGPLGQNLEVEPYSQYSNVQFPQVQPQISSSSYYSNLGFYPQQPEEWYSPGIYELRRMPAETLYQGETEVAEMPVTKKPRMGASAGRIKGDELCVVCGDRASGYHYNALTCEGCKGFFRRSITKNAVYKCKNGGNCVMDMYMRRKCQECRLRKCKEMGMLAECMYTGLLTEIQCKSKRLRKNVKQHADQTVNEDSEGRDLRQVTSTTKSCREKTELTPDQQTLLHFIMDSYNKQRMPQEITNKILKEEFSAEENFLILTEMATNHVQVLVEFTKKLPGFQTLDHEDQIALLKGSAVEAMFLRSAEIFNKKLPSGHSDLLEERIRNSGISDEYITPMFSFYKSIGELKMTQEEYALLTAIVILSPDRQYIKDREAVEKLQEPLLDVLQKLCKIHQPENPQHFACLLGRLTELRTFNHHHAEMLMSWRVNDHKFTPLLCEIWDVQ
Cellular tumor antigen p53 (Homo sapiens), sequence (P04637 whole entry, looked up): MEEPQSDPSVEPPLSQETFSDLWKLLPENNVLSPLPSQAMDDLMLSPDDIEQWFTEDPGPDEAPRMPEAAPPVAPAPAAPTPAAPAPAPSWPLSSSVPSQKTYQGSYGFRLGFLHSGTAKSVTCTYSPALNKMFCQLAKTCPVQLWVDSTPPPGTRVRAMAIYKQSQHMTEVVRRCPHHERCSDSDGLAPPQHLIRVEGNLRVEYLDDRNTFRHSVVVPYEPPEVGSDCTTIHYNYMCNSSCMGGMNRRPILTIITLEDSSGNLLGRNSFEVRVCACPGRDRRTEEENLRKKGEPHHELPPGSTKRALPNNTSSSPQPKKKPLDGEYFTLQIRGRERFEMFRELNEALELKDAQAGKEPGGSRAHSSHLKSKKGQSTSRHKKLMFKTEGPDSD
Myc proto-oncogene protein (Homo sapiens), sequence (P01106 whole entry, looked up): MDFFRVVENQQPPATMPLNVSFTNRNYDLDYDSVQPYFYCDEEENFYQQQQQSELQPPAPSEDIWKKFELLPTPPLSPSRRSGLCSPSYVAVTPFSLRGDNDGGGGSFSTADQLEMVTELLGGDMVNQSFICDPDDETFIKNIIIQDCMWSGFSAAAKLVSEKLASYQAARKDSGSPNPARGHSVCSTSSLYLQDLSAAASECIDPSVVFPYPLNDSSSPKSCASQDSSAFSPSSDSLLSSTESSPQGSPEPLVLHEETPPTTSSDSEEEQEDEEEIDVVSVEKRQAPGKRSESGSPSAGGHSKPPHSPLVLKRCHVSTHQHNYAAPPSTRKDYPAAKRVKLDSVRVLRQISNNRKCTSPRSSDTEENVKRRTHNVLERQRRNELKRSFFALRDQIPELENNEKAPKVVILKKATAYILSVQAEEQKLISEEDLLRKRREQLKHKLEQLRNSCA
Transcriptional activator Myb (Homo sapiens), sequence (P10242 whole entry, looked up): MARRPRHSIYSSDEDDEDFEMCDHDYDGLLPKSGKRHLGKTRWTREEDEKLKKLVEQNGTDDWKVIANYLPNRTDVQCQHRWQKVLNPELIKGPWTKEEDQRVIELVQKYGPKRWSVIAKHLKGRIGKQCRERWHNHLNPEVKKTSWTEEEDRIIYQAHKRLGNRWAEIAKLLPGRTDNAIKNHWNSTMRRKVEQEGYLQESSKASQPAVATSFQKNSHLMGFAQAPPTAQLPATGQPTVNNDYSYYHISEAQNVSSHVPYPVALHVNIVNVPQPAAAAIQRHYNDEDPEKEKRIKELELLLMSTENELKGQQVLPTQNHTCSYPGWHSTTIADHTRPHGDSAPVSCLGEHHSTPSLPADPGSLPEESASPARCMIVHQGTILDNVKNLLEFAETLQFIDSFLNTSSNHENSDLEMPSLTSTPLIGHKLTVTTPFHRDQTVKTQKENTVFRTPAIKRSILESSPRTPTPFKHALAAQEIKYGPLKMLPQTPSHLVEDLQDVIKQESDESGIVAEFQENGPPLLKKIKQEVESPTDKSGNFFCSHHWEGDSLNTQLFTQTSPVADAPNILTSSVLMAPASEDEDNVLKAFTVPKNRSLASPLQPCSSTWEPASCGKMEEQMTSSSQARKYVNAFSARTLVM
Oxysterols receptor LXR-beta (Homo sapiens), sequence (P55055 whole entry, looked up, the tested form may be a part): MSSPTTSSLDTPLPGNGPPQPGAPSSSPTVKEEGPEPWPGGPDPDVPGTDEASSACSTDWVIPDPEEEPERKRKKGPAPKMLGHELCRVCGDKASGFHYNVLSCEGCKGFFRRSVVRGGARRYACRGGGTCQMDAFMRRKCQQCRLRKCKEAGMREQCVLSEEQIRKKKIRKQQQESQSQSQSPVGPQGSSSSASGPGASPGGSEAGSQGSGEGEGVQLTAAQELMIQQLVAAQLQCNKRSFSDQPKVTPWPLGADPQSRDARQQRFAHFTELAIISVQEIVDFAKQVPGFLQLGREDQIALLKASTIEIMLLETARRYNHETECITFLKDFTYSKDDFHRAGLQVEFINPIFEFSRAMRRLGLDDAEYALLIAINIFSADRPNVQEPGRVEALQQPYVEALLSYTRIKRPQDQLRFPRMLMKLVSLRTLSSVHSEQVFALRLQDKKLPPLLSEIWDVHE
Nuclear receptor subfamily 4 group A member 2 (Homo sapiens), sequence (P43354 whole entry, looked up, the tested form may be a part): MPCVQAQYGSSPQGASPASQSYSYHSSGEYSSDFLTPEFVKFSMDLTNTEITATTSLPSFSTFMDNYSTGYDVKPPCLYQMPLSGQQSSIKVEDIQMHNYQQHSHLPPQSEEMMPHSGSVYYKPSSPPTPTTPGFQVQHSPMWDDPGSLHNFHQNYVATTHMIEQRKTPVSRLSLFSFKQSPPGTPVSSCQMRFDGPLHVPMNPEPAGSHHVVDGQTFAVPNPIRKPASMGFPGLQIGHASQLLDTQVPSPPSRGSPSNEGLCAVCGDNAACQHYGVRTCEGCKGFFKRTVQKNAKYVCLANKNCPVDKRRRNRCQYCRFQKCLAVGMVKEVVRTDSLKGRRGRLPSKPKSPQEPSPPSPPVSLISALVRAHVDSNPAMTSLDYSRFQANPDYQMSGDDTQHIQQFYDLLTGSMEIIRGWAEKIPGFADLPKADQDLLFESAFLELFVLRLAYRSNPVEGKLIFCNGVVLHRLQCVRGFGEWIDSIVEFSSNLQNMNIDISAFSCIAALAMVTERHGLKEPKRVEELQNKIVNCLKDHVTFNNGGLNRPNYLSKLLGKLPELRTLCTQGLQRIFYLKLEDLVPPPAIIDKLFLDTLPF

CCN(CCC#N)c1ccc(N=Nc2ccc([N+](=O)[O-])cc2)cc1
active: [7] 64.7 µM
inactive: [1] | [2] | [3] | [4] | [5] | [6] | [8] | [9]

Nc1ccccc1[N+](=O)[O-]
not listed: [13] | [14] | [15] | [16] | [17] | [18]
inactive: all other assays above

Cc1c(OCC(F)(F)F)ccnc1CS(=O)c1nc2ccccc2[nH]1 (stereo unspecified)
active: [4] 128 µM | [7] 49.1 µM
inactive: [1] | [10] | [2] | [3] | [12] | [5] | [6] | [8] | [9]

COc1ccc(COC(C)=O)cc1
not listed: [3] | [9] | [15] | [16] | [17] | [18]
inactive: all other assays above

Oc1c(Cl)cc(Cl)c(Cl)c1Cc1c(O)c(Cl)cc(Cl)c1Cl
inactive: [10] | [13] | [11] | [4] | [12] | [6]
active: [1] 17.6 µM | [14] 11.1 µM | [5] 4.41 µM | [7] 3.04 µM | [8] 1.3 µM | [9] 11.1 µM | [15] 18.5 µM | [16] 1.23 µM | [17] 20 µM | [18] 10.8 µM

C1=CC2C3C=CC(C3)C2C1 (stereo unspecified)
not listed: [3] | [4] | [13]
inactive: all other assays above

CCN(CC)C(=O)N(CC)CC
not listed: [10] | [13] | [14]
inactive: all other assays above

NCc1ccco1
inactive: [1] | [13] | [3] | [11] | [4] | [12] | [5] | [6] | [8] | [9]

CC(=O)c1c(C)c([N+](=O)[O-])c(C(C)(C)C)c([N+](=O)[O-])c1C
not listed: [3] | [14]
inactive: all other assays above

NC(=S)NNC(N)=S
inactive: [1] | [10] | [13] | [3] | [11] | [4] | [12] | [5] | [8] | [9]
